Assay results: ChEMBL document CHEMBL1157539, “Thousands of chemical starting points for antimalarial lead identification” (Nature, 2010)

Tests used:
Assay type in all cases: functional
[1] = test system: Plasmodium falciparum; assay: GSK_TCMDC: Inhibition of Plasmodium falciparum 3D7 in whole red blood cells, using parasite LDH activity as an index of growth. Test compounds present at 2uM
[2] = test system: Plasmodium falciparum; assay: GSK_TCMDC: Inhibition of Plasmodium falciparum Dd2 in whole red blood cells, using parasite LDH activity as an index of growth. Test compounds present at 2uM
[3] = test system: HepG2; assay: GSK_TCMDC: Percent inhibition of human HepG2 cell line. Test compounds present at 10uM.

| Compound | Inhibition [1] [%] | Inhibition [2] [%] | Inhibition [3] [%] |
| --- | --- | --- | --- |
| COc1ccc2nccc(N3CCC(SCCNS(=O)(=O)c4ccc5c(c4)OCCO5)C3)c2n1.Cl (stereo not given) | 94 | 87 | 36 |
| COc1c(CN2CCCC2)cccc1-c1cc2c(-c3ccc(C(=O)O)c(C(C)C)c3)ccnc2[nH]1.O=C(O)C(F)(F)F | 99 | 98 | 56 |
| Cc1noc(C)c1-c1cccc(CNCc2cccc(-c3cccc(-c4nc5cc(F)ccc5[nH]4)c3)c2)c1.O=C(O)C(F)(F)F | 100 | 73 | 18 |
| O=C1C(c2ccccc2)=C(Nc2ccc(OC(F)(F)F)cc2)c2ccccc21 | 96 | 96 | 18 |
| O=C(O)C(F)(F)F.OC1CCCN(Cc2ccc(-c3cccc(-c4nc5ccccc5[nH]4)c3)cc2)C1 (stereo not given) | 86 | 0 | 14 |
| CC(C)(C)c1cc(Cn2ccnc2)cc(C(C)(C)C)c1O | 85 | 3 | 4 |
| COc1ccc2c(NN=Cc3ccccc3Cl)ccnc2c1 | 99 | 46 | 10 |
| CC(=O)CC(=O)N1CCN(c2ccccc2)CC1 | 85 | 0 | 54 |
| O=C(N[C@@H](Cc1ccccc1)C(=O)NCc1cccc2ccccc12)c1ccc(O)c(-c2ccc(Cl)c(Cl)c2)c1 | 100 | 97 | 0 |
| CS(=O)(=O)N(CC(O)Cn1c2ccc(Cl)cc2c2cc(Cl)ccc21)c1ccccc1 (stereo not given) | 100 | 98 | 2 |
| COCCNCc1ccc(-c2cccc(CNc3ccc(OC)cc3)c2)cc1.O=C(O)C(F)(F)F | 94 | 2 | 16 |
| C[C@H](Cc1ccc(OCCCCCCOc2ccc(C[C@@H](C)N[C@H](C)c3ccccc3)cc2)cc1)NC[C@H](O)c1cccc(Cl)c1.Cl | 99 | 98 | 99 |
| Cl.O=c1cc(NCCCNCc2sc(Br)c(Br)c2Br)[nH]c2ccccc12 | 90 | 38 | 0 |
| COc1ccc2nccc(N3CCC(NCc4ccc5c(n4)NC(=O)CS5)CC3)c2n1 | 100 | 63 | 14 |
| NC(=O)C1Cc2ccccc2CN1CC(=O)Nc1ccccc1Sc1ccccc1 (stereo not given) | 100 | 99 | 5 |
| COc1ccc2nccc([C@@H](O)CN3CCC(NCc4cc5cccc(O)c5[nH]4)CC3)c2c1.O=C(O)C(=O)O | 100 | 35 | 0 |
| Cl.c1ccc(Oc2ccc(Nc3ccnc(Nc4ccc5cn[nH]c5c4)n3)cc2)cc1 | 94 | 33 | 6 |
| CCn1ccc2c(N3CCCCS3(=O)=O)cc(C(=O)N[C@@H](Cc3ccccc3)[C@H](O)CNC(C)(C)c3cccc(C(F)(F)F)c3)cc21 | 97 | 98 | 6 |
| Cc1ccc(CNc2ccc3ncc(-c4cccc(C(=O)NCCN(C)C)c4)n3n2)c(C)c1 | 100 | 78 | 97 |
| CCOc1ccc(OCC(=O)Nc2nc(-c3ccc(OC)cc3)c(C)s2)cc1 | 99 | 98 | 0 |
